According to PubChem BioAssay (NCATS):
Results filed as inconclusive are left out. Calls of active or inactive are those of the source. Unless noted, calls come from the whole dose curve; as a rule, active = well fitted curve in the direction sought with a large enough effect; inconclusive = small, poorly fitted or top-dose-only effect, or another doubt; inactive = no such curve, though single readings can be large; an effect the other way counts as inactive or inconclusive.

Key:
[1] = tested on: Zika virus NS2B-NS3 protease; assay: Primary screen GU AMC qHTS for Zika virus inhibitors (AID 1347154);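 note: 0% = no-inhibitor control and -100% = no-enzyme control; nearly all actives have a fitted effect of over 70% in size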
Outline: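 Unlinked Zika NS2B hydrophilic domain/NS3 protease domain noncovalent complex (25 nM final) in 10 mM Tris-HCl pH 8.0, 0.01% Tween 20, with AMC peptide substrate. Fluorescence (ex 340, em 450 nm) change over 15 min, room temperature; percent inhibition fitted to 4-parameter Hill equation.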

[2] = Counterscreen qHTS for small molecule stabilizers of the endoplasmic reticulum resident proteome: GLuc-NoTag assay (AID 1508627);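 note: 0% = thapsigargin alone and -100% = DMSO vehicle control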
Outline: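 Secreted GLuc lacking the SERCaMP modification is measured in SH-SY5Y cells exposed to compound for 19 h and then to thapsigargin (100 nM, 4 h) to deplete ER calcium; hits retested at 11 concentrations, up to 76.6 uM.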

[3] = Confirmatory qHTS for small molecule stabilizers of the endoplasmic reticulum resident proteome: Secreted ER Calcium Modulated Protein (SERCaMP) assay (AID 1508628); note: nearly all actives have a fitted effect of over 40% in size; note: potency is the fitted concentration of half-maximal effect
Outline: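 GLuc-SERCaMP-expressing SH-SY5Y cells, pretreated 16 h with compound, are challenged with thapsigargin to empty ER calcium stores; after 4 h, coelenterazine is added directly to the medium and luminescence is imaged.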

[4] = Primary qHTS for small molecule stabilizers of the endoplasmic reticulum resident proteome: Secreted ER Calcium Modulated Protein (SERCaMP) assay (AID 1508630); note: % is set by controls: 0 for no effect and ±100 for the full control effect
Outline: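 The SH-SY5Y reporter protocol was run at 3 concentrations up to 38.3 uM (primary) or 11 concentrations (follow-up): 16 h compound, 100 nM thapsigargin for 4 h, then extracellular luciferase luminescence.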

[5] = biological target: Cytochrome P450 3A4 (Homo sapiens) (UniProt P08684); assay: qHTS Assay for Inhibitors and Substrates of Cytochrome P450 3A4 (AID 884); note: % is set by controls: 0 for no effect and ±100 for the full control effect; nearly all actives have a fitted effect of over 50% in size
Cytochrome P450 3A4 (Homo sapiens), sequence (P08684 whole entry, looked up): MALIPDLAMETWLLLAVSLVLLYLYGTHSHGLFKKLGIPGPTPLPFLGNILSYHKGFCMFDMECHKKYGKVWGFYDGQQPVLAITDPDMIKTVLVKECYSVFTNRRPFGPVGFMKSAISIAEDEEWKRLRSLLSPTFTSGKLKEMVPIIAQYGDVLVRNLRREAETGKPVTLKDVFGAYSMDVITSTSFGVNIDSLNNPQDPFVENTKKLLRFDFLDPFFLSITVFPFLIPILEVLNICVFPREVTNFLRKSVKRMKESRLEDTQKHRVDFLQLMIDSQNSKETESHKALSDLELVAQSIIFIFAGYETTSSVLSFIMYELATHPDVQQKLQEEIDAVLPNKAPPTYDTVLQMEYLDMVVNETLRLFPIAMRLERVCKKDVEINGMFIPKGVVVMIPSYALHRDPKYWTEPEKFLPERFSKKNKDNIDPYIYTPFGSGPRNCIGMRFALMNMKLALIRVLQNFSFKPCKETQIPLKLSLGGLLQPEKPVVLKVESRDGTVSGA
Outline: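 Luminescent readout of luciferin produced by CYP3A4 (20 nM) dealkylation of Luciferin-PPXE, 25 uM (its KM). NADPH-driven reaction ran 60 min at RT after 10 min compound preincubation; data scaled to 57 uM ketoconazole as 100% inhibition.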

[6] = AP1 Signaling Pathway (AID 357; active = well fitted curve in either direction with a large enough effect, not every such curve was filed as active;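 note: ME-180 reporter cells stimulated with EGF at its EC50 level; % is set by controls: 0 for no effect and ±100 for the full control effect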); details: ME-180 AP-1-bla reporter, EGF-induced, beta-lactamase ratio, 5 h
Outline: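 First, ME-180 AP-1-bla cells were cultured overnight at 37 °C in low-serum Opti-MEM. Next, titrated compounds with EC50 EGF were incubated 5 hours. Finally, CCF4 was added for 2.5 hours and the 460/530 nm ratio recorded.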

[7] = Stat Signaling Pathway (AID 446; active = well fitted curve in either direction with a large enough effect, not every such curve was filed as active;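 note: ME-180 cervical cancer cells given 40 pM IL-6 alongside compound; SIE-controlled beta-lactamase reporter measured as 460/530 nm FRET emission ratio; % is set by controls: 0 for no effect and ±100 for the full control effect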); details: ME-180 (cervical carcinoma) SIE beta-lactamase reporter, IL-6 stimulated, 5 h
Outline: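 Compound effects on IL-6-induced STAT reporter activity were measured in ME-180 cells. After overnight culture, cells were co-treated with 40 pM IL-6 for 5 hrs before beta-lactamase substrate loading at room temperature.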

[8] = biological target: Mitogen-activated protein kinase 10 (Mus musculus) (UniProt Q61831); assay: JNK3 AlphaScreen Assay (AID 530; active = well fitted curve in either direction with a large enough effect, not every such curve was filed as active;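 note: kinase came from lysate of stimulated human HepG2 cells; signal reports phosphorylation of biotinylated GST-cJun 1-79 at Ser73 with 10 µM ATP; % is set by controls: 0 for no effect and ±100 for the full control effect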)
Outline: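 Biotinylated GST-cJun(1-79) served as substrate for JNK3 in HepG2 lysates stimulated with IL-1beta and TNF-alpha. ATP was 10 uM final, pH 7.6. Ser73 phosphorylation was quantified by AlphaScreen (680 nm excitation).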

[9] = biological target: Guanine nucleotide-binding protein G(i) subunit alpha-1 (Homo sapiens) (UniProt P63096); assay: qHTS Assay for Inhibitors of RGS12 GoLoco Motif Activity (Green Fluorophore) (AID 879);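 note: 0% = labeled peptide with Gαi1 and full inhibition = labeled peptide alone without protein; negative values mean loss of peptide binding seen as reduced polarization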
Outline: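 A drop in FITC polarization marked displacement of the FITC-tagged RGS12 GoLoco peptide (10 nM) from Gαi1 (50 nM). Compounds were incubated 10 min at room temperature in Tris pH 7.5 buffer containing 150 mM NaCl, 0.1 mM GDP and 0.05% NP40; unlabeled peptide titration served as control.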

[10] = qHTS Assay for Identification of Small Molecule Agonists for Thrombopoietin (TPO) Signaling Pathway (AID 917); note: % is set by controls: 0 for no effect and ±100 for the full control effect
Outline: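 Human TPO receptor–transfected Ba/F3 cells (murine, IL-3-dependent) in IL-3-deficient medium; compounds plus TPO at EC50, 26 pM final; 24 hrs, 37 C; GpIIb-luciferase luminescence after 10 min RT detection.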

[11] = biological target: Pyruvate kinase (Leishmania mexicana) (UniProt Q27686); assay: qHTS Validation Assay for Inhibitors of Leishmania Mexicana Pyruvate Kinase (AID 945);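 note: 0% = DMSO only neutral control wells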
Outline: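 Substrate mix (0.5 mM PEP, 0.1 mM ADP, 7 mM MgCl2, 50 mM KCl, pH 7.2 imidazole) received compound by pin tool, then 0.2 nM LmPYK E451W. After 1 h at room temperature, PKLight was added and luminescence measured.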

[12] = biological target: Pyruvate kinase PKM (Homo sapiens) (UniProt P14618); assay: qHTS Assay for Activators of Human Muscle Pyruvate Kinase (AID 954; active = well fitted curve in the direction sought with a large enough effect, not every such curve was filed as active;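 note: 0% = uninhibited enzyme and -100% = no enzyme or full thiadiazolimine inhibition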)
Pyruvate kinase PKM (Homo sapiens), sequence (P14618 whole entry, looked up): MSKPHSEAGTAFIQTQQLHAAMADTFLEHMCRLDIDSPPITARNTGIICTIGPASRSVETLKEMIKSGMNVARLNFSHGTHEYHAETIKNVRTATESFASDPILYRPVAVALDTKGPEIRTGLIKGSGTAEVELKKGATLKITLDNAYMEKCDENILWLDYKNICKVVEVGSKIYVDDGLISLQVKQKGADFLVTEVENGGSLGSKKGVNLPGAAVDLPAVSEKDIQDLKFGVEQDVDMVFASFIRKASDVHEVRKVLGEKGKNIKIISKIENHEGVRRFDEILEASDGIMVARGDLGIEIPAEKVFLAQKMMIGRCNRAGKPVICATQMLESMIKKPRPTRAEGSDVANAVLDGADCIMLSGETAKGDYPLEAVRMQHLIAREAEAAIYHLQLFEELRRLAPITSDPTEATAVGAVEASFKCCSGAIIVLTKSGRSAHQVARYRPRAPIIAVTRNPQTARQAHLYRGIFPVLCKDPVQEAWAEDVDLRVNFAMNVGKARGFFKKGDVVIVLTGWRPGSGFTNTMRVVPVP
Outline: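 A coupled luminescent readout tracked ATP made from ADP by purified PKM2. Final conditions included 0.1 nM enzyme, PEP and ADP at 0.5 and 0.1 mM, pH 7.2 imidazole buffer with BSA, and a one-hour room-temperature reaction.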

[13] = biological target: Alpha-galactosidase A (Homo sapiens) (UniProt P06280); assay: Counterscreen for Glucocerebrosidase Inhibitors: qHTS Assay for Human alpha-Galactosidase at pH 4.5 (AID 992); note: 0% is about no effect
Outline: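 Citrate buffer pH 4.5, Tween-20 0.005%. Enzyme 2 nM, substrate 80 uM, 20 min RT. Stop pH 10. Fluorescence Ex 365/Em 440. AC50 by Hill fit.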

[14] = biological target: alpha-glucosidase (Oryza sativa, rice) (UniProt Q653V4); assay: Counterscreen for Glucocerebrosidase Inhibitors: qHTS Assay for Rice alpha-Glucosidase at pH 5.0 (AID 997);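 note: 0% = full activity with enzyme and -100% = basal without enzyme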
Outline: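 Endpoint fluorogenic assay at pH 5.0: compounds (0.7 nM to 77 uM) titrated against 4 nM rice enzyme and 400 uM 4-MU-alpha-glucoside for 20 min at room temperature; NaOH/glycine stop, read ex 365/em 440 nm, Hill-fitted AC50.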

[15] = biological target: DNA dC->dU-editing enzyme APOBEC-3G (Homo sapiens) (UniProt Q9HC16); assay: qHTS for inhibitors of Vif-A3G interactions: Validation (AID 588379); note: 0% is about no effect
DNA dC->dU-editing enzyme APOBEC-3G (Homo sapiens), sequence (Q9HC16 whole entry, looked up): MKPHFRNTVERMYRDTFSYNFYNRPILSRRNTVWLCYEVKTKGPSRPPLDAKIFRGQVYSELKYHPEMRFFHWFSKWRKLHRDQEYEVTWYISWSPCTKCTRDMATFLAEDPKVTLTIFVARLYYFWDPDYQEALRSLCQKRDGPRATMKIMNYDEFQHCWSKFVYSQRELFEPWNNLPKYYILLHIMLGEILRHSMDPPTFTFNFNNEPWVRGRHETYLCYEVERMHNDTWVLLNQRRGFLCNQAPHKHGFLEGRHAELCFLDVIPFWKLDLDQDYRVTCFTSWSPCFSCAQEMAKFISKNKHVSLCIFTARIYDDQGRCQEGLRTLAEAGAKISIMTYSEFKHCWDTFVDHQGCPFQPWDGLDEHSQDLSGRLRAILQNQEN
Outline: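 Yellow fluorescence (Ex 488, Em 500-530) of Vif-coexpressing HeLa A3G-eYFP cells, scanned by Acumen cytometer, reports blocked A3G degradation. Cells plated at 700/well overnight at 37 deg C before compound addition, then a further overnight compound incubation at 37 deg C.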

[16] = NCATS anti-infectives library activity on HEK293 viability as a counter-qHTS vs the C. elegans viability qHTS (AID 1745854)
Outline: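 Compound titrations (final up to 41.7 uM) were incubated with HEK293 cells for 24 hr at 37C under 5% CO2. Viable cells were quantified with CellTiter-Glo after 10 min at ambient temperature.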

[17] = biological target: Cytochrome P450 1A2 (Homo sapiens) (UniProt P05177); assay: p450-cyp1a2 (AID 410; calls by dose curve;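 note: -100% = full effect of reference inhibitor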)
Cytochrome P450 1A2 (Homo sapiens), sequence (P05177 whole entry, looked up): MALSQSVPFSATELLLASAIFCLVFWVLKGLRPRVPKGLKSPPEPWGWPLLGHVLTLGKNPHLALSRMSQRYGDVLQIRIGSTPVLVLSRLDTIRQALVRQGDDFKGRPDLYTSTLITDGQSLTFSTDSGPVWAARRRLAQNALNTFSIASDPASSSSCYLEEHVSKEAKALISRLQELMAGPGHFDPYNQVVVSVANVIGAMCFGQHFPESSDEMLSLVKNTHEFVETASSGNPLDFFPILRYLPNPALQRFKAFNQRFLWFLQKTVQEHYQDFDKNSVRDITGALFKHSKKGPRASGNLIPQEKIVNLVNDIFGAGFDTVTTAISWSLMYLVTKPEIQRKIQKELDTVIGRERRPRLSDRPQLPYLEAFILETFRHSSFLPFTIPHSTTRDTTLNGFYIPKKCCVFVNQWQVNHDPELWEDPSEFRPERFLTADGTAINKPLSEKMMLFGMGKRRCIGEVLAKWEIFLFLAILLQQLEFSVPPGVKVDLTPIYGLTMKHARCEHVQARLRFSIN
Outline: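 Read-out is luminescence from luciferin produced by CYP1A2 demethylation of Luciferin-ME (100uM, at Km). Detection reagent stopped the 60 min NADPH-dependent reaction; signals were normalized to 57 uM furafylline.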

[18] = biological target: Glucocorticoid receptor (Homo sapiens) (UniProt P04150); assay: GR-GFP Redistribution (AID 450;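 active = compounds whose dose series gives a full or clear partial fitted curve of increased nuclear translocation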; note: potency is the fitted concentration of half-maximal effect); details: U2OS GR-GFP nuclear translocation, laser cytometry, 2 h
Glucocorticoid receptor (Homo sapiens), sequence (P04150 whole entry, looked up, the tested form may be a part): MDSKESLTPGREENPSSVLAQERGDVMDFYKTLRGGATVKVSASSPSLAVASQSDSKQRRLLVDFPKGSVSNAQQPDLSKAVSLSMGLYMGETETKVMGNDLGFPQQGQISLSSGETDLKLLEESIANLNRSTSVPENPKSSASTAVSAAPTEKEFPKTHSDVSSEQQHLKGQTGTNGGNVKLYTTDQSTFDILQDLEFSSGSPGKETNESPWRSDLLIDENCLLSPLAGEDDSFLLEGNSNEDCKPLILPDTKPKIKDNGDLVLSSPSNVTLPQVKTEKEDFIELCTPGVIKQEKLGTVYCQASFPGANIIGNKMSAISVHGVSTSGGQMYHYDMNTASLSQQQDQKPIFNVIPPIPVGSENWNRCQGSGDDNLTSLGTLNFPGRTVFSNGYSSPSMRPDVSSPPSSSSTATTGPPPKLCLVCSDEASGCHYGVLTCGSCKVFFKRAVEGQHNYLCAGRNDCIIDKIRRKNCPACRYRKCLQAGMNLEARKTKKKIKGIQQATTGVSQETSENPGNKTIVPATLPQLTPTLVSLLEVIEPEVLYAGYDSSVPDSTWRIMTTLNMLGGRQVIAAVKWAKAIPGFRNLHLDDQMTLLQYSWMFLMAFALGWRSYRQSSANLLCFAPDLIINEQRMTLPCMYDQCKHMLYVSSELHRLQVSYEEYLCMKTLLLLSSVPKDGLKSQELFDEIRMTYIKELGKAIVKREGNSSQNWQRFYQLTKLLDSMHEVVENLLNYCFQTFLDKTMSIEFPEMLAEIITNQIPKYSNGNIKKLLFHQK

[19] = biological target: Glucocorticoid receptor (Homo sapiens) (UniProt P04150); assay: GR-EFC Redistribution (AID 451; calls by dose curve; note: potency is the fitted concentration of half-maximal effect); details: CHO-K1 GR-EFC translocation, beta-gal luminescence, 2 h
Outline: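 CHO-K1 cells stably expressing nuclear-localized β-gal enzyme acceptor and GR fused C-terminally to the enzyme donor fragment; ligand-driven nuclear translocation restores β-gal by complementation. Compounds titrated up to 46 uM final, 2 h at 37 °C; luminescence read.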

[20] = biological target: 3',5'-cyclic-AMP phosphodiesterase 4B (Homo sapiens) (UniProt Q07343); assay: qHTS Assay for Inhibitors of PDE-IV (AID 607; active = well fitted activation curve with a large enough effect in the main read-out, with a control signal flat, not every such curve was filed as active; note: % of control where 0% means no effect)
3',5'-cyclic-AMP phosphodiesterase 4B (Homo sapiens), sequence (Q07343 whole entry, looked up): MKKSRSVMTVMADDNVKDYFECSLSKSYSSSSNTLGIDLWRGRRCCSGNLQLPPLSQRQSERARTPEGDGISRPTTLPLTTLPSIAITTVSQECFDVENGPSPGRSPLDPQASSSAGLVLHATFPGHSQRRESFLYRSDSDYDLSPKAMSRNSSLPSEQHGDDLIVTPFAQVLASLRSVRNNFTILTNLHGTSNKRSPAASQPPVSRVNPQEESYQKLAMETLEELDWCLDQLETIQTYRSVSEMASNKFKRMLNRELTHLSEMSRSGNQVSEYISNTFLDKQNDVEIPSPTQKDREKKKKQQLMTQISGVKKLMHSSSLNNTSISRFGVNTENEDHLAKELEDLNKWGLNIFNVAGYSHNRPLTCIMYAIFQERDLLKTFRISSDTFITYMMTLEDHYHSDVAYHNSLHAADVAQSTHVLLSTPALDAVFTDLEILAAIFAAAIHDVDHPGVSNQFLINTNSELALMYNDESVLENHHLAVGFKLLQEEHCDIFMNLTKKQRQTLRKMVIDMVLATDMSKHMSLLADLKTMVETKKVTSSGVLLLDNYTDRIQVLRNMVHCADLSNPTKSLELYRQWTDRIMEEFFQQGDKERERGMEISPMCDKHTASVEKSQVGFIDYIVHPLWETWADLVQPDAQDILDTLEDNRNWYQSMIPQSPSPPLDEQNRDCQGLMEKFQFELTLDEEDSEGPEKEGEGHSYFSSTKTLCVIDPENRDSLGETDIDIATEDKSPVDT
Outline: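 ACTOne HEK293 cells carry a modified cAMP-gated CNG channel and express endogenous PDE4; plated 1000 cells/well, compounds up to 22.9 uM final. Membrane-potential dye fluorescence (ex 535/em 590) was read; parental cells received 10 uM forskolin + 100 uM RO 20-1724.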

[21] = qHTS Assay for Lipid Storage Modulators (AID 1519; calls by dose curve); details: Drosophila S3 cells, BODIPY lipid droplet/cell ratio, laser cytometry, cells loaded with oleic acid
Outline: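 Cells seeded at 5,000 per well were treated with compounds over a concentration series and loaded with oleic acid (400 uM, as added). Lipid droplet fluorescence (488 nm excitation, 500-530 nm channel) was read by laser-scanning cytometry and normalized to 20 uM Triacsin C.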

[22] = biological target: Ubiquitin carboxyl-terminal hydrolase 1 (Homo sapiens) (UniProt O94782); assay: Inhibitors of USP1/UAF1: Pilot qHTS (AID 504865);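 note: rhodamine fluorescence freed from ubiquitin-rhodamine substrate followed over time; top concentration of the series differs between compounds; % is set by controls: 0 for no effect and ±100 for the full control effect; nearly all actives have a fitted effect of over 35% in size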
Ubiquitin carboxyl-terminal hydrolase 1 (Homo sapiens), sequence (O94782 whole entry, looked up): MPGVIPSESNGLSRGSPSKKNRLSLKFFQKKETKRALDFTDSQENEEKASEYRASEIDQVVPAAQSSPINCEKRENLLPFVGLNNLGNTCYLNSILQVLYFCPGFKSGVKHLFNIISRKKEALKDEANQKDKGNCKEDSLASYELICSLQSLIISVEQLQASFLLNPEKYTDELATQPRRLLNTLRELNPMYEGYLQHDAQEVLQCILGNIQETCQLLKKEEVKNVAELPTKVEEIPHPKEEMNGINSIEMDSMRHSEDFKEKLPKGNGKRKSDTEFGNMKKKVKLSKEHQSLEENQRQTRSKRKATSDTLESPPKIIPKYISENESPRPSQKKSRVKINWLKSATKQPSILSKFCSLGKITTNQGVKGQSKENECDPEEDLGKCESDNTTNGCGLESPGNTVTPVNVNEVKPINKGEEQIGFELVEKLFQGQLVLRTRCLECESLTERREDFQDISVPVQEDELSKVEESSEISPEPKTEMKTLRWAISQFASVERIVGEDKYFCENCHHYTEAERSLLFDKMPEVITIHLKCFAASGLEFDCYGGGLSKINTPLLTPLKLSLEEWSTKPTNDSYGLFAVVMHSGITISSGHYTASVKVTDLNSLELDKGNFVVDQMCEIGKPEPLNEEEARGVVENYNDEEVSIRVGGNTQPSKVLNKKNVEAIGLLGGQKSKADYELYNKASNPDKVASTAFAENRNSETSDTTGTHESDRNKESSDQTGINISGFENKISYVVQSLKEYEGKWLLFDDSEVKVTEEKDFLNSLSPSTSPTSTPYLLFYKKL
Outline: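 Enzyme-free wells gave the negative control, while test wells held 1nM USP1/UAF1 preincubated with compound for 15 min at room temperature. Ub-Rho at 150nM final started the reaction, and fluorescence at 480/540 nm was recorded kinetically.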

[23] = biological target: Cytochrome P450 2C9 (Homo sapiens) (UniProt P11712); assay: qHTS Assay for Inhibitors and Substrates of Cytochrome P450 2C9 (AID 883); note: % is set by controls: 0 for no effect and ±100 for the full control effect; nearly all actives have a fitted effect of over 60% in size
Cytochrome P450 2C9 (Homo sapiens), sequence (P11712 whole entry, looked up): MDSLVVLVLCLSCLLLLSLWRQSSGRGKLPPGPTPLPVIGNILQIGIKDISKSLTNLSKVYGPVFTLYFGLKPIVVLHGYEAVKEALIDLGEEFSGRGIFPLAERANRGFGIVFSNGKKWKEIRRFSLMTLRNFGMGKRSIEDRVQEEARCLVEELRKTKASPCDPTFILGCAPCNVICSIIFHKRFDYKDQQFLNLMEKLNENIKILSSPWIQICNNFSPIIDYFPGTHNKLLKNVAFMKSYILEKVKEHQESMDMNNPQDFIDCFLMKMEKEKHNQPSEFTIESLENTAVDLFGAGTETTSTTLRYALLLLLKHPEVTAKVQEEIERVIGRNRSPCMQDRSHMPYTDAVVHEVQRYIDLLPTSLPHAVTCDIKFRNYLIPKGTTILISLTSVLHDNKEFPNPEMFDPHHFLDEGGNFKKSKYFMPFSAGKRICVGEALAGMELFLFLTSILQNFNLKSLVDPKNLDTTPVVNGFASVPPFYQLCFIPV
Outline: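 Human CYP2C9 (10nM) hydroxylated Luciferin-H (100uM, at its KM) to luciferin in 25mM KPO4. Compound was preincubated 10 min at 37C, then NADPH regeneration started a 60 min reaction at 37C. Luminescence was read after detection reagent, normalized to 57uM sulphaphenazole.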

[24] = biological target: Cytochrome P450 3A4 (Homo sapiens) (UniProt P08684); assay: qHTS Assay for Activators of Cytochrome P450 3A4 (AID 885); note: nearly all actives have a fitted effect of over 65% in size
Outline: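 CYP3A4 activity: Luciferin-PPXE O-dealkylation, 25uM substrate, 200mM KPO4, RT throughout. Read-out is luciferase luminescence; higher values reflect activation.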

N[C@@H](CCS(=O)O)C(=O)O
inactive: Potency [1] | Potency [2] | Potency [3] | Potency [4]

CCCCCCCCCCCCCCCC(=O)OC(CO)CO
inactive: Potency [5] | Potency [1] | Potency [2] | Potency [3]

COc1ccc(CCN(C)CCC[C@@](C#N)(c2ccc(OC)c(OC)c2)C(C)C)cc1OC
active: Potency [3] 12.6 µM
inactive: activity change, negative = inhibition ([6]; at 17.2 µM (top of the series)) 2.2% | activity change, negative = inhibition ([6]; at 38 µM (top of the series)) 10.5% | activity, negative = inhibition ([7]; at 17.2 µM (top of the series)) -16.1% | activity, negative = inhibition ([7]; at 38 µM (top of the series)) -6.6% | Potency [8] | outcome [9] | Potency [10] | Potency [11] | outcome [12] | outcome [13] | outcome [14] | Potency [15] | Potency [1] | Potency [2] | outcome [16]

COc1ccc(NS(=O)(=O)c2ccc(I)cc2)cc1N1CCN(C)CC1
active: Potency [3] 7.94 µM
28.9%: max response ([21]; measured here: lipid channel max response)
inactive: Potency [17] | Potency [18] > 46 µM | Potency [19] > 46 µM | Potency [8] | Potency [20] | activity change, negative = inhibition ([21]; at 57.5 µM (top of the series)) 12.5% | Potency [22] | Potency [15] | Potency [1] | Potency [2]
18.9%: max response ([21]; measured here: cell count channel max response)

O=[N+]([O-])c1ccc(CSc2ncnc3c2ncn3C2OC(CO)C(O)C2O)cc1 (stereo not drawn)
inactive: Potency [1] | Potency [4]

C[C@@H](NCc1cc(Br)cc2[nH]c(=O)c(=O)[nH]c12)P(=O)(O)O
active: Potency [18] 0.264 µM
inactive: Potency [17] | Potency [19] > 46 µM | Potency [8] | Potency [20] | Potency [23] | Potency [22] | Potency [15] | Potency [1] | Potency [2] | Potency [3]

CC(C)C[C@H]1C(=O)N2CCC[C@@H]2[C@]2(O)O[C@](NC(=O)[C@@H]3C=C4c5cccc6[nH]c(Br)c(c56)C[C@H]4N(C)C3)(C(C)C)C(=O)N12
inactive: Potency [18] > 46 µM | Potency [19] > 46 µM | Potency [20] | Potency [24] | Potency [15] | Potency [1] | Potency [2]
active: Potency [3] 10 µM
